Results taken from PubChem BioAssay AID504445 (The Scripps Research Institute Molecular Screening Center, 2011).
This is one part of the list. A number with no mark means an inactive call. Active and inactive are the calls of the source.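 The calls were made as follows: active = mean inhibition over triplicate wells above a set limit taken from the primary lipase screen (cut at about 34% in these data); inactive = the rest.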

The compounds below were run against Diacylglycerol lipase-beta (Homo sapiens) (UniProt Q8NCG7) (assay: DAGLB lipase inhibitors, retest, confirmation, biochemical, fluorescence, HEK293T membranes (AID 504445;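 also: 0% = DAGLB with DMSO and 100% = wells lacking DAGLB enzyme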)). Conditions: HEK293T DAGLB membrane lysate, EnzChek fluorogenic substrate; at 5.17 µM; stronger effect = higher value.
Chain of Diacylglycerol lipase-beta (Homo sapiens) (Q8NCG7 whole entry, looked up): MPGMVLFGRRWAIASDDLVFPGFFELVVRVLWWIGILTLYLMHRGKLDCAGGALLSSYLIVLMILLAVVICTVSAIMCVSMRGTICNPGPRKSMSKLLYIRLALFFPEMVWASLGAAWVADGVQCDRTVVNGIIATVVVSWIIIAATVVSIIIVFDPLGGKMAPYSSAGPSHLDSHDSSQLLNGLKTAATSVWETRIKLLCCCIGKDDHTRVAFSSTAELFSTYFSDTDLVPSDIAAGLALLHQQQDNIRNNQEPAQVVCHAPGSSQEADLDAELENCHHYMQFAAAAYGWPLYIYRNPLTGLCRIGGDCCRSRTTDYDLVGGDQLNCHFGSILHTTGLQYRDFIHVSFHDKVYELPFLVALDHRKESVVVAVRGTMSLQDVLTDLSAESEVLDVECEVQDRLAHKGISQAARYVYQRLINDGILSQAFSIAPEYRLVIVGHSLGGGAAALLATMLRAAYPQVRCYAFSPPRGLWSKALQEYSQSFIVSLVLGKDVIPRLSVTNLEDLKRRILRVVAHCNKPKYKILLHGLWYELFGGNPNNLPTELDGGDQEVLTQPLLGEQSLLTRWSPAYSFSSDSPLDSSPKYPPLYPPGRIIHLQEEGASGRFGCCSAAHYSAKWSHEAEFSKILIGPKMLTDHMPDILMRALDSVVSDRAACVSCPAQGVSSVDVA

**Q.** `COc1cccc(/C=N/Nc2ccc(S(=O)(=O)Nc3ccccc3C(=O)O)cc2[N+](=O)[O-])c1O` was tested. Which inhibition did it give?
**A.** Its inhibition is 49.7% (active).

**Q.** Which inhibition does the source give for `Cc1ccc(S(=O)(=O)/N=C2\C=C(NS(=O)(=O)c3ccc(C)cc3)C(=O)c3ccccc32)cc1` here?
**A.** The inhibition was 18.2%.

**Q.** `COc1ccc(Br)cc1/C=N/Nc1ccc(S(=O)(=O)Nc2ccccc2C(=O)O)cc1[N+](=O)[O-]` was tested. Which inhibition did it give?
**A.** Its inhibition is 27.4%.

**Q.** Which inhibition does the source give for `O=C(NNc1c2ccccc2nc2ccccc12)c1cc2ccccc2cc1O` here?
**A.** Its inhibition is 63.4% (active).

**Q.** `Cc1ccc(/C=N/NC(=O)C(NC(=O)c2ccccc2)c2n[nH]c(=O)c3ccccc23)cc1` (configuration not stated) was tested. Which inhibition did it give?
**A.** Its inhibition is 27.9%.

**Q.** For `O=C(Oc1cccc(N2C(=O)C3C4c5ccccc5C(c5ccccc54)C3C2=O)c1)c1ccco1` (configuration not stated), which inhibition is on record?
**A.** The inhibition was 31.9%.

**Q.** How did the inhibition turn out when `Cc1oc2cc([N+](=O)[O-])c(O)c([N+](=O)[O-])c2c1C(=O)c1ccc(Br)cc1` was run?
**A.** The inhibition was 49.9% (active).
